Assay results: PubChem BioAssay AID1117319 (Southern Research Institute, 2015)
“And” between values parts separate entries of the source, which are not always exact repeats. Equal entries are not always repeated. Out of some 260,000 compounds screened, about 1,500 (0.58%) were called active. Another 5% or so got no clear call; they are omitted. Not all results are given here. Results with a measured potency or affinity are listed apart. Unmarked numbers belong to inactive results.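 How the source made its calls: active means inhibition above a set limit at one or more doses, reproduced on every date tested; inconclusive means results disagree between test dates, or hit never tested in dose response; inactive means the rest.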

molecular target: Virion infectivity factor (Human immunodeficiency virus type 1 group M subtype B (isolate BH10)) + Virion infectivity factor (Human immunodeficiency virus type 1 group M subtype B (isolate BRU/LAI)) + Virion infectivity factor (Human immunodeficiency virus type 1 group M subtype B (isolate PCV12)) + Virion infectivity factor (Human immunodeficiency virus type 1 group M subtype B (isolate HXB2)) + DNA dC->dU-editing enzyme APOBEC-3G (Homo sapiens) (UniProt P69720+P69721+P69722+P69723+Q9HC16); experiment: HIV-1 Vif–A3G interaction blockers – biochemical, TR-FRET, GST-Vif 1-94, biotin-A3G peptide, dose response retest, primary screen (AID 1117319); settings: TR-FRET GST-Vif / biotin-A3G peptide binding; hits give high values;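 further: Vif residues 1-94 fused to GST binding biotinylated APOBEC3G peptide 110-148; 0% = full assay without inhibitor and 100% = GST in place of GST-Vif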

Going from `C[C@H](O)[C@@H]1C(=O)N2CCc3ccc(N4CCOCC4)cc3[C@@H]2C[C@@H]1N(C)S(=O)(=O)c1ccccc1` to `N#CC(C(=O)NCCc1ccccc1)c1nc2ccccc2nc1N1CCOCC1` (stereo not given), the inhibition rises from -8.52% to -2.43%.

First: CN1C(=O)C(N=Nc2ccccc2C(=O)O)N(C)C1=S (stereo not given)
Second: O=C(O)c1cccc2cc(-c3ccccc3)oc(=O)c12
The inhibition of the first is higher: 30.3% for the first, 3% for the second.

Going from `Cc1ccc(SCC(=O)N(C)CC(=O)Nc2cccc(F)c2)cc1` to `CCn1cnc2cc(NC(=O)c3ccc(C)cc3)ccc21`, the inhibition falls from 0.72% to -2%.

Going from `COc1cccc(-n2c(SC)nnc2-c2cnccn2)c1` to `Cc1cccc(N2C(=O)/C(=C/c3cccnc3)SC2=S)c1`, the inhibition falls from -0.18% to -1.54%.

First: CCN(CC(=O)Nc1cc(Cl)ccc1C)C(=O)c1ccc2c(=O)n3c(nc2c1)CCC3
Second: CCN(CC(=O)Nc1c(C(=O)OC)[nH]c2ccc(Cl)cc12)c1ccc2c(c1)OCO2
The inhibition of the first is higher: 2.7% for the first, 0.99% for the second.

First: CN(C)Cc1cn(CCC(=O)O)c2ccccc12
Second: CC(=O)NCCn1c(SCc2ccc(C)cc2C)nc2ccccc2c1=O
The inhibition of the first is higher: -3.96% for the first, -4.41% for the second.

Going from `O=C1OC/C(=C(/O)c2ccc(Cl)cc2)C1=O` to `CC1(C)N=C(c2ccc(Cl)cc2)C(=O)N1`, the inhibition rises from -8.18% to -0.69%.

Going from `Cc1ccc(/C=C2\SC(=S)N(Cc3ccccc3)C2=O)o1` to `O=C(O)c1ccc(/C=C2/SC(=S)N(Cc3ccccc3)C2=O)cc1`, the inhibition falls from 29.5% to -0.52%.

Compared with `O=C1/C(=C/c2cccnc2)SC(=S)N1c1ccccc1`, `Cc1ccc(/C=C2\SC(=S)N(c3cccnc3)C2=O)cc1` is higher in inhibition: 8.11% for the first, 21.1% for the second.

First: O=C1/C(=C/c2cccs2)SC(=S)N1c1ccccc1
Second: O=C1S/C(=C\c2cccs2)C(=O)N1c1ccc(O)cc1
The inhibition of the first is higher: -6.53% for the first, -10.4% for the second.

Going from `Cc1nn(C)c(C(=O)NNC(=S)Nc2ccc(F)cc2)c1[N+](=O)[O-]` to `Cc1ccc(NC(=S)C2=C(O)c3sccc3N(C)S2(=O)=O)cc1`, the inhibition rises from -3.65% to 10.2%.

First: COCCn1c(SCC(=O)N2CCCc3ccccc32)nc2cccnc21
Second: O=C(CCc1nnc(CCc2ccccc2)o1)N1CCCCC1CCn1cccn1 (stereo not given)
The inhibition of the first is higher: -1.26% for the first, -2.83% for the second.

First: C/C(=N\S(=O)(=O)c1ccc(C)cc1)NC(=S)Nc1ccccc1
Second: CN1CCN(S(=O)(=O)c2ccc(NC(=S)NC(=O)c3ccccc3)cc2)CC1
The inhibition of the first is lower: -0.88% for the first, 0.13% for the second.

First: Cc1ccsc1C(=O)OCC(=O)Nc1cccc(S(=O)(=O)N2CCOCC2)c1
Second: Cc1ccc(NC(=O)COC(=O)c2ccc(S(=O)(=O)N3CCCC3)cc2)cc1
The inhibition of the first is higher: 2.2% for the first, -1.07% for the second.

First: Cc1cc(C(=O)OC(C)C(=O)NC2CCCCC2C)c2ccccc2n1 (stereo not given)
Second: CC(OC(=O)CCC1CCCCC1)C(=O)Nc1ccc(S(N)(=O)=O)cc1 (stereo not given)
The inhibition of the first is lower: -2.6% for the first, 6.23% for the second.

Going from `Cc1ccc(C)c(Nc2nc(-c3ccncc3)nc3ccccc23)c1` to `Cc1ccc(C(=O)NNC(=O)c2ccc3ccccc3c2)cc1`, the inhibition rises from -7.92% to 1.23%.

First: O=C(OCc1ccccn1)c1ccc(COc2ccc3ccccc3c2)o1
Second: COc1ccc(OCCN(C)C(=O)c2cccc(S(=O)(=O)N(C)c3ccccc3)c2)cc1
The inhibition of the first is higher: 14.9% for the first, -4.53% for the second.

Compared with `CCCCCCNC(=O)C(C#N)c1nc2ccccc2nc1N1CCOCC1` (stereo not given), `O=C(c1ccccc1O)N1CCOCC1` is lower in inhibition: 5.51% for the first, -1.64% for the second.

Going from `Cc1nn(-c2ccccc2)c2sc(C(=O)N3CCCCC3)cc12` to `O=C1N=C(N2CCCC2)S/C1=C\c1ccccc1`, the inhibition rises from -2.58% to 27.9%.

First: CCCCN1C(=O)C(=O)N(CC(=O)c2ccc[nH]2)C1=O
Second: Cn1cccc1/C=C1\SC(=O)N(c2ccc(O)cc2)C1=O
The inhibition of the first is higher: 5.74% for the first, 4.46% for the second.

Compared with `COc1ccc(NC(=S)NCc2cccs2)cc1`, `O=C(CNC(=O)c1cc2ccccc2o1)NCc1cccs1` is higher in inhibition: 0.47% for the first, 15.4% for the second.

Compared with `COC(=O)c1[nH]c2ccccc2c1NC(=O)CN1CCN(Cc2ccc3c(c2)OCO3)CC1`, `CCc1cccc(C)c1NC(=O)CO/N=C(\C)c1cc2ccccc2o1` is higher in inhibition: -1.82% for the first, -0.14% for the second.

First: O=C(O)c1ccc(N2C(=O)/C(=C/C=C/c3ccccc3)SC2=S)cc1
Second: CN(C)c1ccc(/C=C/C=C2/SC(=S)N(c3ccccc3)C2=O)cc1
The inhibition of the first is lower: 7.15% for the first, 19.3% for the second.

First: CNC(=O)c1ccsc1NC(=O)C1CCCN1S(=O)(=O)c1cccs1 (stereo not given)
Second: Cc1ccc(C(=O)NC(=S)Nc2ccc(S(=O)(=O)N3CCN(C)CC3)cc2)cc1
The inhibition of the first is lower: -0.6% for the first, 1.48% for the second.

Compared with `O=C1N=C(N2CCOCC2)S/C1=C\c1ccc(-c2ccccc2Cl)o1`, `Cc1ccccc1-c1ccc(/C=C2/SC(N3CCOCC3)=NC2=O)o1` is lower in inhibition: 21.8% for the first, 6.07% for the second.

First: NC1=NC(=O)C(=Cc2ccccc2)S1
Second: NC1=NC(=O)/C(=C/c2cccs2)S1
The inhibition of the first is lower: 1.08% for the first, 10% for the second.

Going from `Cc1ccc(-c2ccc(/C=C3\SC(N4CCOCC4)=NC3=O)o2)cc1` to `O=C1N=C(N2CCOCC2)S/C1=C\c1cccs1`, the inhibition falls from 6.18% to -6.4%.

Going from `O=C1N=C(N2CCOCC2)S/C1=C/c1cccs1` to `O=C(c1ccccc1)c1ccccc1C(=O)N1CCOCC1`, the inhibition rises from 1.92% to 5.31%.

Compared with `COCc1cc(=O)[nH]c(N2CCN(C(=O)c3ccco3)CC2)n1`, `O=C(c1ccc(S(=O)(=O)N2CCCCCC2)cc1)N1CCN(c2ccccn2)CC1` is higher in inhibition: -8.81% for the first, -5.37% for the second.

First: CCOc1ccc(NC(=O)c2cc3c(=O)n(C)c4ccccc4c3n2C)cc1
Second: CN1c2ccccc2C(O)=C(C(=S)Nc2ccc(F)c(Cl)c2)S1(=O)=O
The inhibition of the first is lower: -12% for the first, -0.79% for the second.

Going from `Clc1ccc(NCn2cncn2)nc1` to `COc1ccc(CCNC(=O)Cn2cnc3c(cnn3C(C)(C)C)c2=O)cc1OC`, the inhibition falls from 10.8% to -3.55%.

Going from `Nc1c(O)ccc2c1C(=O)c1ccccc1C2=O` to `O=C(O)c1cccc(-c2ccccc2)c1O`, the inhibition falls from 10.2% to 2.46%.

First: Cc1oc2c(O)c(O)ccc2c(=O)c1-c1cnn(-c2ccccc2)c1
Second: Cc1cc(C(=O)N2CCc3c([nH]c4ccccc34)C2c2c(F)cccc2Cl)no1 (stereo not given)
The inhibition of the first is higher: 28.2% for the first, -4.57% for the second.

Going from `CCOC(=O)C(C#N)=C1CCN(Cc2ccccc2)CC1` to `CC(CCc1ccccc1)NC(=O)C1CCN(S(=O)(=O)N2CCOCC2)CC1` (stereo not given), the inhibition rises from -5.62% to -3.69%.

Going from `COc1ccc(CNC(=O)COC(=O)c2c(NC(C)=O)sc(C)c2C)cc1OC` to `Cc1ccc(C(=O)OCC(=O)Nc2ccc(S(N)(=O)=O)cc2)c(O)c1`, the inhibition falls from 1.62% to -10.3%.

First: O=C(O)C1CC(=O)N(c2ccc(OCc3ccc(Cl)cc3Cl)cc2)C1 (stereo not given)
Second: CC(=O)N1c2ccc(Cl)cc2C2C=CCC2C1c1cccc2ccccc12 (stereo not given)
The inhibition of the first is lower: 4.2% for the first, 19.4% for the second.

Going from `N#CC(C#N)=c1ccc2c(c1)N1C3=C(CCCC3)CC3CCCCC31N=2` (stereo not given) to `O=C(CCn1c(=S)oc2ccccc21)NC1CCCCCCC1`, the inhibition falls from 20.5% to -0.87%.

First: COC(=O)c1ccc(-n2nc(C(F)(F)F)c3c2-c2ccoc2CC3)cc1
Second: O=C(O)c1ccc(-n2nc(C(F)(F)F)c3c2CCCC3)cc1
The inhibition of the first is higher: 14.2% for the first, 0.77% for the second.

Compared with `CCCC1CC(C#N)N(N(C)C)C1=C(C#N)C#N` (stereo not given), `CCOC(=O)c1csc(NC(=O)CN2CCOCC2)n1` is lower in inhibition: -4.37% for the first, -8.71% for the second.

First: CC(C)n1ncc2c(C(=O)NCCc3ccc(S(N)(=O)=O)cc3)cc(C3CC3)nc21
Second: NS(=O)(=O)c1ccc(N=Nc2c(O)ccc3ccccc23)cc1
The inhibition of the first is lower: 1.54% for the first, 9.6% for the second.

First: COc1ccc(C(=O)Nc2nc3ccc(S(C)(=O)=O)cc3s2)cc1
Second: Cc1cc(C)nc(NS(=O)(=O)c2ccc(N/C=C/C(=O)c3ccc(Cl)c(Cl)c3)cc2)n1
The inhibition of the first is lower: -53.8% for the first, 32.2% for the second.

First: Cc1ccc(NC(=O)CNc2cccc(C)c2C)c(C)c1
Second: Cc1ccc(C)c(NC(=O)C2CC=CCC2C(=O)O)c1 (stereo not given)
The inhibition of the first is higher: 21.8% for the first, -2.09% for the second.

Compared with `Nc1nc(N)c(N=Nc2ccc(S(N)(=O)=O)cc2)c(=O)[nH]1`, `Cc1c(C#N)c(O)[nH]c(=O)c1N=Nc1ccc(S(N)(=O)=O)cc1` is higher in inhibition: 1.9% for the first, 3.16% for the second.

First: CN(C)c1ccc(N=Nc2ccc(S(N)(=O)=O)cc2)cc1
Second: CCN(CC)S(=O)(=O)c1cccc(NC(=O)C2SC(=Nc3ccc(C)cc3C)C(C(=O)NCC3CCCO3)=C2N)c1 (stereo not given)
The inhibition of the first is higher: 5.84% for the first, 2.72% for the second.

First: Cc1cccc(N2CCN(Cc3nc(-c4cccc(Oc5ccccc5)c4)oc3C)CC2)n1
Second: Cc1cc2cc(C(=O)N3CCc4c([nH]c5ccccc45)C3c3ccccn3)ccc2o1 (stereo not given)
The inhibition of the first is lower: 3.4% for the first, 10.8% for the second.

First: COc1ccccc1C1CCN(C(=O)c2ccccc2)CC1
Second: CCC(C)[C@H](NC(=O)C1CCN(C(=O)[C@H](Cc2ccccc2)NC(=O)OC(C)(C)C)CC1)C(=O)O (stereo not given in full)
The inhibition of the first is lower: 6.08% for the first, 7.73% for the second.

Going from `COc1cccc(C2Nc3c(F)cc(Br)cc3C3C=CCC32)c1OC` (stereo not given) to `O=C(O)C1C=CC(C(=O)O)c2ccccc21` (stereo not given), the inhibition falls from 5.44% to -4.89%.

For `CCOC(=O)N1CCC(n2c(SCC(=O)Nc3nccs3)nc3ccsc3c2=O)CC1`, the inhibition was -7.21% and 20.2%.
